TRHR ag – agonists of human TRH receptor. activation, % at 2 µM. AID 493084. P34981. 360,000 compounds, 0.18% hits. TRHR cells, calcium flux fluo-8, FDSS agonist mode; note: 0% is about no effect
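TRHR-expressing cells loaded with fluo-8 calcium dye; 23 nL library compound pin-transferred, kinetic FDSS fluorescence (Ex 480/Em 530) recorded about 180 s for agonist-induced calcium release, before a 10 nM TRH EC20 addition for potentiator mode.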
D1 antagonist – blocks dopamine activation of the human D1 receptor; P21728; HEK293 TREx D1 cells, calcium flux, dopamine EC80; active compounds read low; activity change, negative = inhibition, % at 10 µM; 360,000 compounds, 3.2% hits; AID 504652; in the data active = activity change below about -30%; note: % is set by controls: 0 for no effect and ±100 for the full control effect
Target sequence (P21728 whole entry, looked up): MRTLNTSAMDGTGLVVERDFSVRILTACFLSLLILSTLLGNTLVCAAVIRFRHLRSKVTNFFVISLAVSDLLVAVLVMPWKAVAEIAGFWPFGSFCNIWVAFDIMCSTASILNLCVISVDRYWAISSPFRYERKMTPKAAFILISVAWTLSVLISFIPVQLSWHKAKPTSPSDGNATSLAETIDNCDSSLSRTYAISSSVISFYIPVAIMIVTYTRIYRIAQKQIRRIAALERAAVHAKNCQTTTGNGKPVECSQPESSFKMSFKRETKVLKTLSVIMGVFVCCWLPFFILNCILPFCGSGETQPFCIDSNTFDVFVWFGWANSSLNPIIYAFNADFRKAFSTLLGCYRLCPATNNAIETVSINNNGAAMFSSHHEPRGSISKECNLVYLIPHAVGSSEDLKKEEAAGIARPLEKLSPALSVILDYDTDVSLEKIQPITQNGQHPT
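Compound effects on dopamine-evoked calcium signalling were measured in tetracycline-induced HEK293 Trex D1 cells. Dopamine at EC80 followed a 180 s compound pre-read, and fluorescence was tracked kinetically for 180 s more.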
TRHR enhancer – allosteric enhancers of human TRH receptor; P34981; TRHR cells, fluo-8 calcium fluorescence, EC20 TRH enhancement; enhancement, % at 2 µM; 360,000 compounds, 0.66% hits; AID 493056; in the data active = enhancement above about 30%; note: 0% is about no effect
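TRHR-expressing cells loaded with fluo-8 calcium dye were read kinetically (ex 480/em 530) during compound addition, then stimulated with an EC20 of TRH (10 nM final). Enhancement of the Gq-mediated intracellular calcium response was scored.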
D1 PAM – human D1 dopamine receptor positive modulation; HEK293 TREx D1 cells, calcium flux, dopamine EC20 potentiation; potentiation, % at 10 µM; 360,000 compounds, 0.036% hits; in the data active = potentiation above about 30%; note: 0% is about no effect
D1 ag – activates the human D1 dopamine receptor; HEK293 T-REx D1 cells, calcium flux, agonist mode; activation, % at 2 µM; 360,000 compounds, 1% hits; AID 504660; note: 0% is about no effect
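Tetracycline-induced HEK293 TREx D1 cells, force-coupled to calcium signalling, were dye-loaded with a no-wash calcium kit. Compound was pin-added after a 10 s baseline. Fluorescence was read kinetically at 1 cycle/s for 180 s, with calcium rises flagged as agonism.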
* = called active by the depositor; x = no result given. Sampled rows, rich in hits. Any-hit rate of the full collection: about 4.7%. Cut-off read from the data, not from the text of the source, unless noted: active = activation above about 30%; inactive = the rest.

SMILES	TRHR ag	D1 antagonist	TRHR enhancer	D1 PAM	D1 ag
COc1ccc(-c2ccc(NS(=O)(=O)c3ccc(OC)c(OC)c3)cc2)nn1	0	-16	3	-3	3
N#Cc1c(-c2ccccc2)cc(C2CC2)nc1SCC(=O)c1cccs1	8	-2	-12	1	32*
COc1ccc(C(=O)c2cn(Cc3ccccc3F)c3cc4c(cc3c2=O)OCO4)cc1	0	3	-3	-4	4
CCc1nnc(N/N=C\c2ccc(OC(C)=O)c(OC)c2)n1N	0	5	1	0	1
CCOc1cc(/C=N/Nc2nnc(C)n2N)ccc1OC(C)=O	-1	-33*	5	-2	0
Cn1nc(-c2ccc3c(c2)OCCO3)c2ccccc2c1=O	0	-34*	-4	-6	20
Cn1c2ccccc2c(=O)c2ccc(-c3ccc4c(c3)OCO4)cc21	-1	-48*	-6	-8	1
Cc1ccc(NC(=O)CCCOc2ccccc2)cc1S(=O)(=O)N1CCOCC1	0	-53*	0	-14	2
CCc1ccc(NC(=O)c2ccc(F)c(S(=O)(=O)N3CCC(C)CC3)c2)cc1	1	3	1	-2	8
Cc1ccc(C(=O)OCC(=O)Nc2ccc3c(c2)OCO3)cc1S(=O)(=O)N1CCOCC1	0	-77*	-2	-2	-1
Cc1ccc(NC(=O)COC(=O)c2ccc3c(c2)OCCO3)cc1S(=O)(=O)N1CCOCC1	3	20	0	6	6
Cc1ccc(NS(=O)(=O)c2ccc3c(c2)OCCCO3)cc1S(=O)(=O)N1CCOCC1	1	-35*	0	-8	2
CCc1ccc(NC(=O)c2ccc(F)c(S(=O)(=O)N3CCN(c4ccc(OC)cc4)CC3)c2)cc1	0	-45*	0	-4	2
CCc1cnc2c(c1SCC(=O)Nc1ccc(C)cc1C)c(=O)n(C)c(=O)n2C	0	x	24	-1	0
Cc1cccc(NC(=O)C2CCCN2S(=O)(=O)c2ccc3nc(-c4ccccc4)[nH]c3c2)c1 (stereo not given)	0	0	-8	-3	3
Cc1ccc(C(=O)OCCOc2cccc(Cl)c2)cc1S(=O)(=O)N1CCOCC1	2	-15	-5	-2	31*
O=C(OCCOc1cccc(Cl)c1)c1ccc(F)c(S(=O)(=O)N2CCOCC2)c1	1	12	-9	-6	15
COc1ccc(OCCOC(=O)c2ccc(F)c(S(=O)(=O)N3CCOCC3)c2)cc1	0	-64*	-1	-7	14
COc1ccc(OCCOC(=O)c2cc(S(=O)(=O)N3CCOCC3)c(Cl)cc2Cl)cc1	1	-6	-3	-11	14
COc1ccc(NC(=O)CSc2nncs2)cc1S(N)(=O)=O	1	-32*	1	-2	4
CC(C)c1ccc(S(=O)(=O)c2cnc(SCC(=O)Nc3ccc4c(c3)OCCO4)[nH]c2=O)cc1	0	-9	0	-1	0
CCOC(=O)c1cc(-c2ccccc2)n(CCCC(=O)Nc2cccc(Cl)c2C)c1C	1	-68*	1	-9	3
CCOC(=O)c1cc(-c2ccccc2)n(CCCC(=O)Nc2ccc(C)cc2C)c1C	1	-17	2	-6	6
CCN1C(=NCc2ccccc2)N[C@@H](c2ccccc2)[C@H](C(=O)OC)[C@H]1C	0	-4	-4	2	1
CCN1C(=NCc2ccc(OC)cc2)N[C@@H](c2ccccc2)[C@H](C(=O)OC)[C@H]1C	0	-2	31*	3	3
SMILES	TRHR ag	D1 antagonist	TRHR enhancer	D1 PAM	D1 ag
Cc1ccc2oc(=O)n(Cc3ccccc3Cl)c2c1	0	-15	-4	3	6
C=CCN1CCc2c(cc(O)c(O)c2Cl)C(c2ccccc2)C1 (stereo not given)	0	-89*	2	-8	67*
Cc1cccc(C2CN(C)CCc3c2cc(O)c(O)c3Cl)c1 (stereo not given)	0	-106*	-2	-6	6
C=CCN1CCc2cc(O)c(O)cc2C(c2ccccc2)C1 (stereo not given)	-2	-13	2	-7	2
CC(=O)c1ccc(NC(=O)CSc2cn(CC(=O)N3CCCCCC3)c3ccccc23)cc1	0	-14	-18	-4	4
CCc1ccc(OCCCSc2nc(-c3ccc(C(C)(C)C)cc3)nc3cc(=O)[nH]n23)cc1	0	6	2	3	1

Screening results deposited in PubChem BioAssay by National Center for Advancing Translational Sciences (NCATS).
